“And” between values parts separate entries of the source, which are not always exact repeats. Identical values can stand only once. Inconclusive results are not listed. The source holds several records for some structures; these can differ, active in one and inactive in another. The source made the active and inactive calls. Unless noted, the call rests on the fitted dose curve; in most records, active means well fitted curve in the direction sought with a large enough effect in the repeat runs; inconclusive means weak or mixed curves; inactive means no such curve, though single readings can be large; an effect the other way counts as inactive or inconclusive.
Key:
[1] = qHTS assay to test for compound auto fluorescence at 535 nm (green) in HEK293 cells (AID 720680)
[2] = qHTS assay to test for compound auto fluorescence at 460 nm (blue) in HEK293 cell free culture (AID 720681); further: potency means the concentration at half of the fitted maximal effect
Procedure, shortened: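 Compounds were added to cell-free DMEM with 10% FBS and fluorescence read directly. The blue channel used 405 nm excitation and 460 nm emission, with triamterene as the reference fluorophore.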

[3] = qHTS assay to test for compound auto fluorescence at 535 nm (green) in HEK293 cell free culture (AID 720682)
Procedure, shortened: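 Compounds were pin-transferred into cell-free DMEM with 10% FBS, and green fluorescence was read at excitation 485 nm and emission 535 nm. Intensities were expressed as fluorescein-equivalent values.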

[4] = qHTS assay to test for compound auto fluorescence at 590 nm (red) in HEK293 cell free culture (AID 720683)
Procedure, shortened: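 Cell-free wells of DMEM with 10% FBS received compound, and intrinsic fluorescence was read at excitation/emission 540/590 nm. Values expressed as equivalence to Rose Bengal sodium.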

[5] = qHTS assay to test for compound auto fluorescence at 590 nm (red) in HepG2 cell free culture (AID 720684)
Procedure, shortened: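 Rose Bengal sodium served as the reference for red signal. Test compounds were dispensed into serum-containing MEM (10% FBS) without cells, and plates were read at 540/590 nm.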

[6] = qHTS assay to test for compound auto fluorescence at 535 nm (green) in HepG2 cell free culture (AID 720686)
[7] = qHTS assay to test for compound auto fluorescence at 460 nm (blue) in HepG2 cells (AID 720687); further: potency means the concentration at half of the fitted maximal effect
Procedure, shortened: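 HepG2 cells in MEM with 10% FBS, attached overnight at 37 C, were exposed to compound or DMSO for 1 hr at 37 C, 5% CO2. Blue fluorescence was read at 405/460 nm, with triamterene as reference fluorophore.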

[8] = target: Glucocorticoid receptor (Homo sapiens) (UniProt P04150); assay: qHTS assay to identify small molecule agonists of the glucocorticoid receptor (GR) signaling pathway (AID 720691; active means well fitted activation curve with a large enough effect in the signal ratio in the repeat runs, not every such curve was filed as active; the % refers to the signal ratio)
Procedure, shortened: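 Measures GR pathway activation through a GRE-beta-lactamase reporter stably integrated in HeLa cells, with 18 h compound treatment at 37 C and fluorescence detection using a FRET substrate.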

[9] = target: Glucocorticoid receptor (Homo sapiens) (UniProt P04150); assay: qHTS assay to identify small molecule antagonists of the glucocorticoid receptor (GR) signaling pathway (AID 720692; active means well fitted inhibition curve with a large enough effect in the signal ratio in the repeat runs, not every such curve was filed as active; the % refers to the signal ratio; further: potency means the concentration at half of the fitted maximal effect)
Procedure, shortened: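 Tox21 10K library screened in concentration-response for blockade of dexamethasone (5 nM final)-induced GRE-bla reporter activity in HeLa cells; 18 h treatment, fluorescence read.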

[10] = qHTS assay to identify small molecule antagonists of the glucocorticoid receptor (GR) signaling pathway - cell viability counter screen (AID 720693); further: nearly all actives have a fitted effect of over 55% in size
[11] = qHTS assay for identifying genotoxic compounds that show differential cytotoxicity against isogenic chicken DT40 cell lines with known DNA damage response pathways - Rev3 mutant cell line (AID 743014); further: nearly all actives have a fitted effect of over 55% in size; further: potency means the concentration at half of the fitted maximal effect
[12] = qHTS assay for identifying genotoxic compounds that show differential cytotoxicity against isogenic chicken DT40 cell lines with known DNA damage response pathways - Rad54/Ku70 mutant cell line (AID 743015); further: nearly all actives have a fitted effect of over 60% in size; further: potency means the concentration at half of the fitted maximal effect
[13] = qHTS assay to identify small molecule antagonists of the androgen receptor (AR) signaling pathway - cell viability counter screen (AID 743033; further: nearly all actives have a fitted effect of over 45% in size; further: potency means the concentration at half of the fitted maximal effect)
[14] = qHTS assay to identify small molecule antagonists of the androgen receptor (AR) signaling pathway using the MDA cell line - cell viability counter screen (AID 743041; further: nearly all actives have a fitted effect of over 45% in size; further: potency means the concentration at half of the fitted maximal effect)
Procedure, shortened: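 Cytotoxicity counter screen: MDA-kb2 AR-luc cells, compound + R1881, 16 h, 37C, 0% CO2; CellTiter-Fluor added at 15.5 h, fluorescence read after 30 min.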

[15] = qHTS assay for identifying genotoxic compounds that show differential cytotoxicity against isogenic chicken DT40 cell lines with known DNA damage response pathways - wild type cell line (AID 743012); further: nearly all actives have a fitted effect of over 60% in size; further: potency means the concentration at half of the fitted maximal effect
Procedure, shortened: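 Endpoint: CellTiter-Glo luminescence, 30 min RT. Cells: wild type DT40, 300/well. Exposure: compounds in DMSO, 40 h, 37 C/5% CO2, after ~0.5 h pre-incubation.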

[16] = target: Androgen receptor (Homo sapiens) (UniProt P10275); assay: qHTS assay to identify small molecule antagonists of the androgen receptor (AR) signaling pathway (AID 743035; active means well fitted inhibition curve with a large enough effect in the signal ratio in the repeat runs, not every such curve was filed as active; the % refers to the signal ratio)
Procedure, shortened: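 R1881 agonist challenge of a HEK293 UAS-beta-lactamase AR reporter line in the presence of compound (16 h, 37C); signal taken as FRET fluorescence after 2 h with LiveBLAzer B/G substrate at room temperature.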

[17] = target: Androgen receptor (Homo sapiens) (UniProt P10275); assay: qHTS assay to identify small molecule agonists of the androgen receptor (AR) signaling pathway (AID 743036; active means well fitted activation curve with a large enough effect in the signal ratio in the repeat runs, with a control signal flat, not every such curve was filed as active; the % refers to the signal ratio; further: potency means the concentration at half of the fitted maximal effect)
Procedure, shortened: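 Activation was read as beta-lactamase FRET signal from LiveBLAzer B/G substrate, added for 2 h at room temperature. Before that, GeneBLAzer AR-UAS-bla GripTite (HEK293) cells had 16 h compound exposure at 37C.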

[18] = target: Androgen receptor (Homo sapiens) (UniProt P10275); assay: qHTS assay to identify small molecule agonists of the androgen receptor (AR) signaling pathway using the MDA cell line (AID 743040; further: nearly all actives have a fitted effect of over 20% in size); settings: MDA-kb2 AR-luc cells, MMTV luciferase, 16 h, stronger effect = higher value
Procedure, shortened: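 Luciferase read-out, ONE-Glo, 30 min RT. Cells: MDA-kb2 AR-luc, MMTV promoter with AR and GR response elements. Compound exposure 16 h, 37C, 0% CO2, after 5 h pre-incubation. qHTS agonist mode.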

[19] = target: Androgen receptor (Homo sapiens) (UniProt P10275); assay: qHTS assay to identify small molecule antagonists of the androgen receptor (AR) signaling pathway using the MDA cell line (AID 743042; further: nearly all actives have a fitted effect of over 55% in size)
Procedure, shortened: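 MDA-kb2 breast carcinoma cells carrying MMTV-luciferase (AR/GR responsive) were co-treated with compounds and the agonist R1881 for 16 h at 37C. Inhibition read as ONE-Glo luminescence; CellTiter-Fluor fluorescence measured in parallel for cytotoxicity.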

[20] = qHTS assay to test for compound auto fluorescence at 460 nm (blue) in HepG2 cell free culture (AID 720685); further: potency means the concentration at half of the fitted maximal effect
Procedure, shortened: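 Cell-free plates of MEM plus 10% FBS received 23 nL compound or DMSO vehicle; blue-channel (405/460 nm) intensity scored against triamterene as reference fluorophore.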
On the % scale 0 is the no-effect control and ±100 the full control effect; tags describe the fitted curve by direction and shape or compound fluorescence and quenching.

Androgen receptor (Homo sapiens), sequence (P10275 whole entry, looked up): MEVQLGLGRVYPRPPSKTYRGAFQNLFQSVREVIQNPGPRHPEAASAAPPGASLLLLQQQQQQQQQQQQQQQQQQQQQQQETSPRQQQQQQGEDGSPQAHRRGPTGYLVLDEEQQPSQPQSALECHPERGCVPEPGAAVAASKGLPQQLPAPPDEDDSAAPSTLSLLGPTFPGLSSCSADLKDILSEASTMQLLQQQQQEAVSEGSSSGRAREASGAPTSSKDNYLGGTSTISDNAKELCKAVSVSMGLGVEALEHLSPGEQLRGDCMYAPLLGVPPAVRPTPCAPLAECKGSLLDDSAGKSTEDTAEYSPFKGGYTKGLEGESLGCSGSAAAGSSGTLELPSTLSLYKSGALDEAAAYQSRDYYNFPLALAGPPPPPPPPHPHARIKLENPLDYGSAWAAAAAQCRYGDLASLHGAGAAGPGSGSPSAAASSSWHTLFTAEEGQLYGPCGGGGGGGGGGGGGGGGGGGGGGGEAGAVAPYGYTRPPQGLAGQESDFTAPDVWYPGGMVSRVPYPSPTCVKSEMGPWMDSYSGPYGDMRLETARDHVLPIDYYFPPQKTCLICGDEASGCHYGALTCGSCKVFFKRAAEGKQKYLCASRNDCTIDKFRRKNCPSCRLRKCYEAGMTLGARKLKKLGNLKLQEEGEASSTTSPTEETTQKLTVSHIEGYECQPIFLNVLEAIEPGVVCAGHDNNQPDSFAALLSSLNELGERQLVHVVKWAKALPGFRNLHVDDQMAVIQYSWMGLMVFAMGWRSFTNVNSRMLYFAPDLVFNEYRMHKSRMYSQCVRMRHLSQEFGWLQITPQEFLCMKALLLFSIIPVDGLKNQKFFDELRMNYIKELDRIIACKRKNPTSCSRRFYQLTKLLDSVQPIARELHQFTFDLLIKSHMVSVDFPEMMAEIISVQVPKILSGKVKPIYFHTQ
Glucocorticoid receptor (Homo sapiens), sequence (P04150 whole entry, looked up): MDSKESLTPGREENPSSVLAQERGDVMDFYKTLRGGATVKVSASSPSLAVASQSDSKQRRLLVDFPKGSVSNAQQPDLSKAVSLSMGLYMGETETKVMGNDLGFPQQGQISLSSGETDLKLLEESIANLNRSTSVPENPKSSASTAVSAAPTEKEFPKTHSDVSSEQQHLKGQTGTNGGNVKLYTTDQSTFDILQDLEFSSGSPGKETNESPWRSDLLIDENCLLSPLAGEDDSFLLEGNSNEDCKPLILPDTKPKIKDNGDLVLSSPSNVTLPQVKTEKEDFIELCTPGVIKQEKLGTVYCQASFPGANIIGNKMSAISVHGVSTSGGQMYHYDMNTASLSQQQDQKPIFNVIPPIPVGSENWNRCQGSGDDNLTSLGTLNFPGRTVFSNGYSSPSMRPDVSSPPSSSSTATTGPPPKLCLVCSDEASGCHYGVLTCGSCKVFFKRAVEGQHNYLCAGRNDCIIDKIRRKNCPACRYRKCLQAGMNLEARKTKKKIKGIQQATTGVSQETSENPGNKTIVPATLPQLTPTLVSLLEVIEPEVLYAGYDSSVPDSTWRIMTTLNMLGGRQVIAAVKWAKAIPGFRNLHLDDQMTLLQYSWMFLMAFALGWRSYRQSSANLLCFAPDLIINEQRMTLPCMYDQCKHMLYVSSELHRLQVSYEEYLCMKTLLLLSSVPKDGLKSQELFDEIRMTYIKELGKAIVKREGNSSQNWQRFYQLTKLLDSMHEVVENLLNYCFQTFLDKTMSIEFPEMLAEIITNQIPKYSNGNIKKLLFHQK

C=C1C[C@]23C[C@@]1(O)CC[C@H]2[C@@]12C=C[C@H](O)[C@@](C)(C(=O)O1)[C@H]2[C@@H]3C(=O)O
inactive: outcome [1] | Potency [2] | outcome [3] | outcome [4] | outcome [5] | outcome [6] | Potency [7] | outcome [8] | Potency [9] | Potency [10] | Potency [11] | Potency [12] | Potency [13] | Potency [14]

CCCOC(=O)NCCCN(C)C
inactive: outcome [1] | Potency [2] | outcome [3] | outcome [4] | outcome [5] | outcome [6] | Potency [7] | Potency [10] | Potency [15] | Potency [11] | Potency [12] | Potency [13] | Potency [14]

Cc1ccc(C(C)C)cc1
inactive: outcome [1] | Potency [2] | outcome [3] | outcome [4] | outcome [5] | Potency [7] | outcome [8] | Potency [10] | Potency [15] | Potency [11] | Potency [12] | Potency [13] | Potency [16] | Potency [17] | activity change ([18]; at 70.3 µM (top of the series)) 1.12% | activity change ([18]; at 95 µM (top of the series)) 0.115% | Potency [14] | Potency [19]

Nc1cccc(C(F)(F)F)c1
inactive: outcome [1] | Potency [2] | outcome [3] | outcome [4] | outcome [5] | outcome [6] | Potency [7] | Potency [10] | Potency [11] | Potency [12] | Potency [13] | Potency [14]

O=C(NCC1CCCCN1)c1cc(OCC(F)(F)F)ccc1OCC(F)(F)F (stereo not drawn)
29.8 µM (active) and inactive: Potency [15]
inactive: outcome [1] | Potency [2] | outcome [3] | outcome [4] | outcome [5] | outcome [6] | Potency [7] | Potency [10] | Potency [13] | Potency [14]

O=C1O[C@H]([C@H](O)CO)C(O)=C1O
inactive: outcome [1] | Potency [2] | outcome [3] | outcome [5] | Potency [20] | outcome [6] | Potency [7] | outcome [8] | Potency [9] | Potency [10] | Potency [11] | Potency [12] | Potency [13] | Potency [14]

COc1cc(NC(=O)CC(C)=O)c(OC)cc1Cl
inactive: outcome [1] | Potency [2] | outcome [3] | outcome [4] | outcome [5] | outcome [6] | Potency [7] | outcome [8] | Potency [10] | Potency [15] | Potency [11] | Potency [12] | Potency [13] | Potency [14]
active: Potency [9] 54.9 µM

C=CC(C)(C)C
inactive: outcome [1] | Potency [2] | outcome [3] | outcome [4] | outcome [5] | outcome [6] | Potency [7] | outcome [8] | Potency [10] | Potency [11] | Potency [12] | Potency [13] | Potency [14]

O=c1n(CCCN2CCN(c3cccc(Cl)c3)CC2)nc2ccccn12
inactive and 54.5 µM (active): Potency [15] | Potency [11]
inactive: outcome [1] | Potency [2] | outcome [3] | outcome [4] | outcome [5] | outcome [6] | Potency [7] | Potency [10] | Potency [13] | Potency [14]
inactive and 43.3 µM (active): Potency [12]

CCCCCNCCCCC
inactive: outcome [1] | Potency [2] | outcome [3] | outcome [4] | outcome [5] | Potency [20] | Potency [7] | Potency [10] | Potency [11] | Potency [12] | Potency [13] | Potency [14]

CC(CN1c2ccccc2Sc2ccccc21)N(C)C (stereo not drawn)
inactive: outcome [1] | Potency [2] | outcome [3] | outcome [4] | outcome [5] | Potency [7] | Potency [10]
inactive and 44.1 µM (active): Potency [13]
active: Potency [15] 21.1 µM and 55 µM and 54.5 µM | Potency [11] 26.6 µM and 27.6 µM and 24.3 µM | Potency [12] 26.6 µM and 30.9 µM and 54.5 µM

CN1Cc2c(N)cccc2C(c2ccccc2)C1 (stereo not drawn)
inactive and 54.5 µM (active): Potency [12]
inactive: outcome [1] | Potency [2] | outcome [3] | outcome [5] | Potency [20] | outcome [6] | Potency [7] | outcome [8] | Potency [9] | Potency [10] | Potency [15] | Potency [13] | Potency [14]
inactive and 61.1 µM (active): Potency [11]

COc1ccc2cc3[n+](cc2c1OC)CCc1cc2c(cc1-3)OCO2
active: Potency [15] 2.37 µM and 4.36 µM | Potency [11] 3.35 µM and 3.09 µM | Potency [12] 4.22 µM and 5.49 µM | Potency [14] 22.1 µM and 7.75 µM
inactive: outcome [1] | Potency [2] | outcome [3] | outcome [4] | outcome [5] | Potency [7] | outcome [8] | Potency [10]

Nc1nc(N)c2nc(-c3ccccc3)c(N)nc2n1
inactive: outcome [1] | outcome [3] | outcome [4] | outcome [5] | Potency [10] | activity change ([18]; at 70.3 µM (top of the series)) 18% | Potency [14] | Potency [19]
active: Potency [2] 12.6 µM and 39.8 µM | Potency [20] 12.6 µM [fluorescent] and 39.8 µM [fluorescent] | Potency [7] 12.6 µM [fluorescent] and 39.8 µM [fluorescent] | Potency [15] 11.9 µM and 12.3 µM and 4.86 µM | Potency [11] 9.44 µM and 3.9 µM and 6.11 µM | Potency [12] 26.6 µM and 6.94 µM and 21.7 µM | Potency [13] 49.5 µM | Potency [17] 21.3 µM and 49.5 µM and 49 µM

CN1CCCC1=O
inactive: outcome [1] | Potency [2] | outcome [3] | outcome [4] | outcome [5] | outcome [6] | Potency [7] | Potency [10] | Potency [15] | Potency [11] | Potency [12] | Potency [13] | Potency [14]

N#CCC(=O)O
inactive: outcome [1] | Potency [2] | outcome [3] | outcome [4] | outcome [5] | outcome [6] | Potency [7] | outcome [8] | Potency [9] | Potency [10] | Potency [15] | Potency [11] | Potency [12] | Potency [13] | Potency [14]

COc1ccccc1[N+](=O)[O-]
inactive: outcome [1] | Potency [2] | outcome [3] | outcome [4] | outcome [5] | Potency [7] | Potency [10] | Potency [15] | Potency [11] | Potency [12] | Potency [13] | Potency [14]

CC/C=C(\C(=O)N[C@@H]1C(=O)N2C(C(=O)OCOC(=O)C(C)(C)C)=C(COC(N)=O)CS[C@H]12)c1csc(N)n1
inactive: outcome [1] | Potency [2] | outcome [3] | outcome [4] | outcome [5] | outcome [6] | Potency [7] | outcome [8] | Potency [10] | Potency [15] | Potency [11] | Potency [12] | Potency [13] | Potency [14]
